Results on 44 sequences are retold here after the supplement of paper PMC3545927.

The test has as its target furin, P09958. As to the kind of experiment: furin cleavage Z-score vs untreated control; higher = more cleavage, active = 3.5 or more, inactive = 1 or less, 8 variable residues between constant flanks. In outline:
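The cleavage Z-score is the log read count relative to furin-free reactions, lowess-adjusted and scaled by median absolute deviation. Counts came from sequencing DNA released from bead-bound 8-mer peptide–cDNA fusions after digestion with purified furin for 7.5, 15 or 30 min.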

Some of the results follow. How many sequences the whole screen found active is unknown.
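Also: purified furin at 1:10 enzyme:substrate in 50 mM HEPES pH 7.5.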

furin, P09958, sequence (P09958 whole entry, the tested form may be a part): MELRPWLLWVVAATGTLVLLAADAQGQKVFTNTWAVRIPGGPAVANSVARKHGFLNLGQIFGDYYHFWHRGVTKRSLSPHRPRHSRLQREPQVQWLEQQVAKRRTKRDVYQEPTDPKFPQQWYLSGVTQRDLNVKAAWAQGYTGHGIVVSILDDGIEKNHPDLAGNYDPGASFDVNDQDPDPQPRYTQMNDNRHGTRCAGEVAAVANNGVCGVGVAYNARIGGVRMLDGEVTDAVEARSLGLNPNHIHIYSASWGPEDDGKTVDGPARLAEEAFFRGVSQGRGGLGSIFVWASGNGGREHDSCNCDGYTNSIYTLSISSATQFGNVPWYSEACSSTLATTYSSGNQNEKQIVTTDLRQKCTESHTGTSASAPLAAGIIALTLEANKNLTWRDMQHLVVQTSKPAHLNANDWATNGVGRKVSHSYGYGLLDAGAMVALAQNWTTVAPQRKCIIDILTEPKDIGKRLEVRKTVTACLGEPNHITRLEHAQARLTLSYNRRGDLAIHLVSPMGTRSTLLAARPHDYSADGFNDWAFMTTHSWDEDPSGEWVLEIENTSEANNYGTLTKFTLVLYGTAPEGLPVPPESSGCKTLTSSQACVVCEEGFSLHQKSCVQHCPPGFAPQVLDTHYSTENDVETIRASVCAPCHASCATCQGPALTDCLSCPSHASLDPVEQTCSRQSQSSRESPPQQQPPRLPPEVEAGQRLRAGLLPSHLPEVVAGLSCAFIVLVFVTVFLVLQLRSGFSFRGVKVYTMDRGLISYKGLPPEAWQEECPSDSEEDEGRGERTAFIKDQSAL

Take CAEDPCHRPSAGNASASA [HC2331]: the “furin cleavage Z-score” value is -1.74 (inactive) (7.5 min), -0.655 (inactive) (15 min) and 0.261 (inactive) (30 min).
For the sequence CAGAVQWMNRAGNASASA [HC1116], the “furin cleavage Z-score” value runs as follows: (7.5 min) 0.142 (inactive); (15 min) 1.71; (30 min) -0.148 (inactive).
The matching figures for CAKLNRKYRSAGNASASA [FS-1132]: 9.69 (active), 8.1 (active) and 6.59 (active).
In the same order, the values of CAKLNRRSRKAGNASASA [FS-810] are 4.08 (active), 6.18 (active) and 5.19 (active).
Consider CAHQRRKYRSAGNASASA [FS-796], for which the “furin cleavage Z-score” value is, setting by setting: (7.5 min) 4.89 (active); (15 min) 5.12 (active); (30 min) 6.05 (active).
For the sequence CAEAIYQCCDAGNASASA [HC1489], the “furin cleavage Z-score” value (7.5 min) was 1.16, the “furin cleavage Z-score” value (15 min) is 0.588 (inactive) and the “furin cleavage Z-score” value (30 min) was 0.702 (inactive).
In the same order, the values of CATIFKIRMYAGNASASA [HC473] are -0.151 (inactive), 0.348 (inactive) and -1.46 (inactive).
As for CAGKFRYRRVAGNASASA [FS-242], the “furin cleavage Z-score” value reads like this: (7.5 min) 9.76 (active); (15 min) 11.9 (active); (30 min) 8.82 (active).
For CASLCRYRRVAGNASASA [FS-1657], the “furin cleavage Z-score” value is 7.05 (active) (7.5 min), 6.79 (active) (15 min) and 8.55 (active) (30 min).
In the same order, the values of CASLMAFTAAAGNASASA [HC1055] are -0.632 (inactive), -0.242 (inactive) and -1.13 (inactive).
For the sequence CAAAASKVKAAGNASASA [HC1407], the “furin cleavage Z-score” value was 0.991 (inactive) (7.5 min), -0.764 (inactive) (15 min) and -0.995 (inactive) (30 min).
For the sequence CARCRRALRRAGNASASA [FS-1687], the “furin cleavage Z-score” value is 3.87 (active) (7.5 min), 3.85 (active) (15 min) and 7.16 (active) (30 min).
CARARRALRRAGNASASA [FS-2130]: the “furin cleavage Z-score” value runs as follows: (7.5 min) 3.99 (active); (15 min) 4.89 (active); (30 min) 7.04 (active).
Regarding CARARRAVDKAGNASASA [FS-2252], the “furin cleavage Z-score” value is, setting by setting: (7.5 min) 6.76 (active); (15 min) 6.96 (active); (30 min) 6.15 (active).
The matching figures for CARARRVTDAAGNASASA [FS-2890]: -1.51 (inactive), -0.986 (inactive) and -0.304 (inactive).
In the case of CARARRAVQKAGNASASA [FS-3149], the “furin cleavage Z-score” value is, setting by setting: (7.5 min) 1.2; (15 min) 0.71 (inactive); (30 min) 1.68.
Regarding CARARRQDVKAGNASASA [FS-2649], the “furin cleavage Z-score” value runs as follows: (7.5 min) 0.761 (inactive); (15 min) 0.529 (inactive); (30 min) 2.07.
As to CARCIRAFCRAGNASASA [FS-2897], the “furin cleavage Z-score” value is -0.211 (inactive) (7.5 min), 0.945 (inactive) (15 min) and 0.335 (inactive) (30 min).
The matching figures for CAVCAAILRRAGNASASA [HC1109]: -1.76 (inactive), -0.361 (inactive) and 0.614 (inactive).
For the sequence CARARRAIAAAGNASASA [FS-3148], the “furin cleavage Z-score” value reads like this: (7.5 min) 5.95 (active); (15 min) 5.73 (active); (30 min) 4.12 (active).
On to CARARRVLEAAGNASASA [FS-1685], for which the “furin cleavage Z-score” value is, setting by setting: (7.5 min) -0.496 (inactive); (15 min) -0.739 (inactive); (30 min) -0.66 (inactive).
As to CAAGVGIYLLAGNASASA [HC1661], the “furin cleavage Z-score” value runs as follows: (7.5 min) -0.0484 (inactive); (15 min) -0.628 (inactive); (30 min) 0.389 (inactive).
Consider CARLHGLSAFAGNASASA [HC1603], for which the “furin cleavage Z-score” value was -0.521 (inactive) (7.5 min), -1.08 (inactive) (15 min) and 0.0737 (inactive) (30 min).
For CAFTPCSGSWAGNASASA [HC1827], the “furin cleavage Z-score” value was -0.899 (inactive) (7.5 min), -0.656 (inactive) (15 min) and -0.511 (inactive) (30 min).
Turning to CACEMEECSQAGNASASA [HC1800], the “furin cleavage Z-score” value is, setting by setting: (7.5 min) -0.225 (inactive); (15 min) 0.44 (inactive); (30 min) -0.298 (inactive).
For the sequence CARLRKGCGAAGNASASA [FS-2157], the “furin cleavage Z-score” value is -0.162 (inactive) (7.5 min), 0.798 (inactive) (15 min) and -0.0332 (inactive) (30 min).
With CAGKVLIDILAGNASASA [HC1083], the “furin cleavage Z-score” value is -0.625 (inactive) (7.5 min), -0.337 (inactive) (15 min) and -0.826 (inactive) (30 min).
Consider CALEGRRKRAAGNASASA [FS-938], for which the “furin cleavage Z-score” value by setting is: (7.5 min) 9.45 (active); (15 min) 10.2 (active); (30 min) 8.2 (active).
Take CAQKGRVRRAAGNASASA [FS-78]: the “furin cleavage Z-score” value is 11.9 (active) (7.5 min), 10.5 (active) (15 min) and 7.65 (active) (30 min).
Take CAGKVRLRRAAGNASASA [FS-655]: the “furin cleavage Z-score” value is 8.27 (active) (7.5 min), 7.38 (active) (15 min) and 7.81 (active) (30 min).
As to CAAPRRLRRAAGNASASA [FS-7], the “furin cleavage Z-score” value is, setting by setting: (7.5 min) 6.44 (active); (15 min) 6.75 (active); (30 min) 5.94 (active).
Turning to CARGVAKAVDAGNASASA [HC754], the “furin cleavage Z-score” value is, setting by setting: (7.5 min) -0.917 (inactive); (15 min) 0.591 (inactive); (30 min) 0.29 (inactive).
Consider CALWILQASLAGNASASA [HC610], for which the “furin cleavage Z-score” value (7.5 min) was -0.000456 (inactive), the “furin cleavage Z-score” value (15 min) worked out at 2.88 and the “furin cleavage Z-score” value (30 min) worked out at 1.52.
In the case of CADCNTCVTQAGNASASA [HC887], the “furin cleavage Z-score” value is, setting by setting: (7.5 min) 0.505 (inactive); (15 min) -0.795 (inactive); (30 min) -0.033 (inactive).
In the same order, the values of CAEVPCHCPSAGNASASA [HC2380] are -0.21 (inactive), 0.0658 (inactive) and -0.42 (inactive).
In the same order, the values of CASTPCSAHRAGNASASA [HC2573] are 0.385 (inactive), 0.166 (inactive) and 1.63.
With CALEGRVRRAAGNASASA [FS-268], the “furin cleavage Z-score” value is, setting by setting: (7.5 min) 10.4 (active); (15 min) 10.8 (active); (30 min) 9.36 (active).
CAYLNRYKRAAGNASASA [FS-635]: the “furin cleavage Z-score” value by setting is: (7.5 min) 8.98 (active); (15 min) 9.12 (active); (30 min) 5.24 (active).
In the case of CAVLKEVKAAAGNASASA [HC1404], the “furin cleavage Z-score” value was -0.975 (inactive) (7.5 min), 0.455 (inactive) (15 min) and -0.678 (inactive) (30 min).
Take CAWLKRRKRAAGNASASA [FS-1181]: the “furin cleavage Z-score” value (7.5 min) was 11.7 (active), the “furin cleavage Z-score” value (15 min) is 10.8 (active) and the “furin cleavage Z-score” value (30 min) is 7.39 (active).
In the same order, the values of CAGMGRVRRAAGNASASA [FS-27] are 11.2 (active), 10.9 (active) and 10 (active).
As to CATIASPKGPAGNASASA [HC705], the “furin cleavage Z-score” value was -0.242 (inactive) (7.5 min), -0.653 (inactive) (15 min) and -1.2 (inactive) (30 min).
With CACGKYLFNWAGNASASA [HC1631], the “furin cleavage Z-score” value by setting is: (7.5 min) -0.792 (inactive); (15 min) -0.758 (inactive); (30 min) -0.511 (inactive).
The matching figures for CAPVENLETTAGNASASA [HC759]: 0.416 (inactive), 0.844 (inactive) and 0.545 (inactive).
